The record followed here is ChEMBL document CHEMBL3988442, “University of Dundee, Small-Polar-MMV Screening Library” (2021).

One assay deals with Sialic acid-binding Ig-like lectin 9 (Homo sapiens) (UniProt Q9Y336). Description: Hs-Siglec9 ALPHAscreen SOP 20170721. The arrangement: scale not given: direction of the effect not stated beside the values. To be noted: 10 µM.
Chain of Sialic acid-binding Ig-like lectin 9 (Homo sapiens) (Q9Y336 whole entry): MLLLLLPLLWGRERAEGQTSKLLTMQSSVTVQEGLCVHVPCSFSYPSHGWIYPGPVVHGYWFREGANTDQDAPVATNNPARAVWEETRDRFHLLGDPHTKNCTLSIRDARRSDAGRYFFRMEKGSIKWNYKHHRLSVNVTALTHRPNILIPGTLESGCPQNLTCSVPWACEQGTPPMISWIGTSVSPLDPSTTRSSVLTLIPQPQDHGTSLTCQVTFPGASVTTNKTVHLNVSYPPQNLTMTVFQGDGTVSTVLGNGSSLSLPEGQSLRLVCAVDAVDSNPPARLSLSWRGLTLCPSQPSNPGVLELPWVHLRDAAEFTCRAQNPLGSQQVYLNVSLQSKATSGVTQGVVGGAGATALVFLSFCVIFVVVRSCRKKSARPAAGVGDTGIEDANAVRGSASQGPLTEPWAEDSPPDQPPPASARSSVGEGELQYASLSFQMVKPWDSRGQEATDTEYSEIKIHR
Take `CCN(CC)C(=O)c1ccn(COc2cc(C)cc(C)c2)n1`: the Percent Effect came to 1.4%.
The same measure, in the same setting: then `Cc1cc(C(=O)N2C[C@@H]3COC[C@]3(c3nnc(C4CC4)o3)C2)on1`, with -0.841%.
The same measure, in the same setting: for `COC(=O)c1ccc(N2CCN(CCN3CCOCC3)C(C)C2)cc1` (stereo not drawn) the value was 3.41%; for `Cc1ccc(N2CCCC(NCc3cscn3)C2)nn1` (stereo not drawn), -1.8%; for `Cc1noc2ncc(C(=O)N(CC3CCOC3)C3CC3)cc12` (stereo not drawn), 3.92%.
Turning to `Cc1cnn(CC2CCCN2c2nn3cc(C)nc3s2)c1` (stereo not drawn), the Percent Effect turned out to be 2.81%.
Turning to `CCC(NC(=O)C1CCN(S(C)(=O)=O)CC1)c1ccc(OC)c(C)c1` (stereo not drawn), the Percent Effect was 27.4%.
On the same count and under the same terms, then `CNC(=O)[C@@]12CCC3(CCN(S(C)(=O)=O)CC3)[C@@H]1CN(S(C)(=O)=O)C2`, with 2.21%; and `Cc1ccc(C(=O)N2CCN(CCCSCC#N)CC2)o1`, with 10.8%; and `CC(=O)N(Cc1ncc(C)o1)C1CCN(CCNC2CCCCC2)C1` (stereo not drawn), with -9.81%.
On the same count and under the same terms, then `Cc1cnc(CN(C)CC2CCCN2c2cccnn2)cn1` (stereo not drawn), with -13.5%; and `Cc1cnn(CC2CCCN2C(=O)c2cnc3n[nH]c(C)c3c2)c1` (stereo not drawn), with -4.46%; and `CC(=O)c1cccc(S(=O)(=O)N2CSCC2C(=O)NCC(F)(F)F)c1` (stereo not drawn), with 3.21%.
`CCCN(Cc1ccccc1)Cn1nc(C)c2c(C)onc2c1=O`: the Percent Effect was 25.6%.
Still for that read-out and setting: for `CN1CCCC(Cc2ccnc3ccncc23)CC1` (stereo not drawn) the value was 0.644%.
In the case of `N#Cc1ccccc1CN1C[C@@H]2CC[C@H](C1)N(Cc1cscn1)C2=O`, the Percent Effect was found to be 8.56%.
Same read-out and setting: for `CSc1ncc(C(=O)N2C[C@H]3CC[C@@H]2CN(Cc2ccccc2)C3)cn1` the value was -2.06%.
On to `N#CCSCCCN1CCCN(C(=O)c2ccccc2)CC1`, for which the Percent Effect is 1.74%.
As to `Cc1nn(C)c(N2CCOCC2)c1CNC(C)c1ccco1` (stereo not drawn), the Percent Effect is 26.4%.
Same read-out and setting: for `COc1cc(CNc2cnn(C)c2)cc2c1OCCO2` the value was 3.9%; for `CCOCC1CN(S(C)(=O)=O)Cc2ncn(CC3CC3)c21` (stereo not drawn), 6.97%.
`COc1ccc(C(=O)Nc2cnn(CC(=O)NC3CCCC3)c2)c(O)c1`: the Percent Effect was 5.57%.
The same measure, in the same setting: then `COCC(=O)N1CCCC1c1ccnc(Nc2cnccn2)n1` (stereo not drawn), with 8.04%; and `Cn1cnc2c1CCN(CCCOc1ccc(C#N)cc1)C2`, with -0.18%; and `COCCN1CCC(NCc2cccc(F)c2)C1` (stereo not drawn), with 0.179%.
`Cc1nc(CCN(C)C(=O)C2COc3ccccc3C2)no1` (stereo not drawn): the Percent Effect turned out to be 19.8%.
The same measure, in the same setting: for `COCC1CC2(CCN(C(=O)c3cccc(C)c3)CC2)CO1` (stereo not drawn) the value was 6.28%.
With `CC(C)CC(=O)N1CCCn2cnc(CN3CCCC3=O)c2C1`, the Percent Effect is -3.33%.
For the molecule `Cc1nc(C)n(CC2CCCN(Cc3nc(C4CC4)no3)C2)n1` (stereo not drawn), the Percent Effect amounted to 4.88%.
As for `COc1cccc([C@@H]2CN(C(=O)c3ccc(C)cc3O)C[C@H]2C(=O)O)c1`, the Percent Effect turned out to be 25.8%.
On the same count and under the same terms, for `Nc1nc(CN2CCCC(Cn3cncn3)C2)nc2ccccc12` (stereo not drawn) the value was 9.62%; for `O=C1C(NS(=O)(=O)c2cc(F)cc(F)c2)CCN1Cc1ccccc1` (stereo not drawn), -3.2%.
Same read-out and setting: then `CCCc1nc(N2Cc3cnn(Cc4ccc(F)cc4)c3C2)no1`, with 2.42%; and `COc1cc(N2C[C@H]3OCC[C@H]3[C@H](C(=O)NC3CC3)C2)ncn1`, with 8.48%.
The same measure, in the same setting: for `CCN(Cc1cccc(Cl)c1)Cc1nc2c(cnn2C)c(=O)[nH]1` the value was -4.85%; for `CC(C)c1ccc(OCn2ccc(C(=O)N3CCCC3)n2)cc1`, 12.1%.
For the molecule `CCc1cc(NC2CCN(S(C)(=O)=O)CC2)n2nc(C)c(C)c2n1`, the Percent Effect was -1.11%.
In the case of `COc1c(CNCC(c2cccc(F)c2)N(C)C)c(C(C)C)nn1C` (stereo not drawn), the Percent Effect is -6.06%.
On to `Cc1ccccc1C(=O)NCc1ccc(N2CCNC(=O)C2)c(F)c1`, for which the Percent Effect came out at 4.68%.

The next assay concerns Trypanosoma cruzi. Description: Trypanosoma cruzi phosphomannomutase and mannose-1-phosphate guanylyltransferase assay. The assay is classed as functional. Also on record: scale not given: direction of the effect not stated beside the values. Conditions: 10 µM.
Consider `CCN(CC)C(=O)c1ccn(COc2cc(C)cc(C)c2)n1`, for which the Percent Effect was -0.982%.
Turning to `Cc1cc(C(=O)N2C[C@@H]3COC[C@]3(c3nnc(C4CC4)o3)C2)on1`, the Percent Effect came out at 1.16%.
On to `COC(=O)c1ccc(N2CCN(CCN3CCOCC3)C(C)C2)cc1` (stereo not drawn), for which the Percent Effect is -0.467%.
Still for that read-out and setting: for `Cc1ccc(N2CCCC(NCc3cscn3)C2)nn1` (stereo not drawn) the value was -1.04%; for `Cc1noc2ncc(C(=O)N(CC3CCOC3)C3CC3)cc12` (stereo not drawn), -9.59%.
The same measure, in the same setting: for `Cc1cnn(CC2CCCN2c2nn3cc(C)nc3s2)c1` (stereo not drawn) the value was -0.103%.
The same measure, in the same setting: for `CCC(NC(=O)C1CCN(S(C)(=O)=O)CC1)c1ccc(OC)c(C)c1` (stereo not drawn) the value was 4.03%.
Take `CNC(=O)[C@@]12CCC3(CCN(S(C)(=O)=O)CC3)[C@@H]1CN(S(C)(=O)=O)C2`: the Percent Effect is -3.81%.
Still for that read-out and setting: for `Cc1ccc(C(=O)N2CCN(CCCSCC#N)CC2)o1` the value was 1.98%.
For `CC(=O)N(Cc1ncc(C)o1)C1CCN(CCNC2CCCCC2)C1` (stereo not drawn), the Percent Effect is -9.68%.
For `Cc1cnc(CN(C)CC2CCCN2c2cccnn2)cn1` (stereo not drawn), the Percent Effect stood at 1.27%.
Same read-out and setting: then `Cc1cnn(CC2CCCN2C(=O)c2cnc3n[nH]c(C)c3c2)c1` (stereo not drawn), with 2.36%; and `CC(=O)c1cccc(S(=O)(=O)N2CSCC2C(=O)NCC(F)(F)F)c1` (stereo not drawn), with -0.103%.
On to `CCCN(Cc1ccccc1)Cn1nc(C)c2c(C)onc2c1=O`, for which the Percent Effect came out at 4.62%.
`CN1CCCC(Cc2ccnc3ccncc23)CC1` (stereo not drawn): the Percent Effect was -0.988%.
For `N#Cc1ccccc1CN1C[C@@H]2CC[C@H](C1)N(Cc1cscn1)C2=O`, the Percent Effect is -2.9%.
Same read-out and setting: for `CSc1ncc(C(=O)N2C[C@H]3CC[C@@H]2CN(Cc2ccccc2)C3)cn1` the value was -6.66%; for `N#CCSCCCN1CCCN(C(=O)c2ccccc2)CC1`, -4.17%; for `Cc1nn(C)c(N2CCOCC2)c1CNC(C)c1ccco1` (stereo not drawn), 6.32%.
On the same count and under the same terms, for `COc1cc(CNc2cnn(C)c2)cc2c1OCCO2` the value was 1.5%.
Regarding `CCOCC1CN(S(C)(=O)=O)Cc2ncn(CC3CC3)c21` (stereo not drawn), the Percent Effect came out at 3.81%.
Same read-out and setting: for `COc1ccc(C(=O)Nc2cnn(CC(=O)NC3CCCC3)c2)c(O)c1` the value was 3.77%.
For `COCC(=O)N1CCCC1c1ccnc(Nc2cnccn2)n1` (stereo not drawn), the Percent Effect was -0.395%.
For the molecule `Cn1cnc2c1CCN(CCCOc1ccc(C#N)cc1)C2`, the Percent Effect was -2.93%.
Still for that read-out and setting: for `COCCN1CCC(NCc2cccc(F)c2)C1` (stereo not drawn) the value was -5.24%; for `Cc1nc(CCN(C)C(=O)C2COc3ccccc3C2)no1` (stereo not drawn), 8.55%; for `COCC1CC2(CCN(C(=O)c3cccc(C)c3)CC2)CO1` (stereo not drawn), -1.68%.
Same read-out and setting: for `CC(C)CC(=O)N1CCCn2cnc(CN3CCCC3=O)c2C1` the value was -3.23%; for `Cc1nc(C)n(CC2CCCN(Cc3nc(C4CC4)no3)C2)n1` (stereo not drawn), 3.11%; for `COc1cccc([C@@H]2CN(C(=O)c3ccc(C)cc3O)C[C@H]2C(=O)O)c1`, 4.59%.
For the molecule `Nc1nc(CN2CCCC(Cn3cncn3)C2)nc2ccccc12` (stereo not drawn), the Percent Effect was found to be 3.06%.
As for `O=C1C(NS(=O)(=O)c2cc(F)cc(F)c2)CCN1Cc1ccccc1` (stereo not drawn), the Percent Effect stood at 6.52%.
For the molecule `CCCc1nc(N2Cc3cnn(Cc4ccc(F)cc4)c3C2)no1`, the Percent Effect is -2.04%.
The same measure, in the same setting: for `COc1cc(N2C[C@H]3OCC[C@H]3[C@H](C(=O)NC3CC3)C2)ncn1` the value was 2.18%; for `CCN(Cc1cccc(Cl)c1)Cc1nc2c(cnn2C)c(=O)[nH]1`, -0.49%; for `CC(C)c1ccc(OCn2ccc(C(=O)N3CCCC3)n2)cc1`, 6.2%.
On the same count and under the same terms, for `CCc1cc(NC2CCN(S(C)(=O)=O)CC2)n2nc(C)c(C)c2n1` the value was -4.37%; for `COc1c(CNCC(c2cccc(F)c2)N(C)C)c(C(C)C)nn1C` (stereo not drawn), 4.6%; for `Cc1ccccc1C(=O)NCc1ccc(N2CCNC(=O)C2)c(F)c1`, 0.579%.
